HCMV inh: qHTS Assay for inhibitors of the human cytomegalovirus (HCMV); activity change, negative = inhibition, % at 57.5 µM; 410,000 tested, 4.5% active; HFF cells, HCMV-luciferase reporter, 72 h; stronger effect = lower value; in the data active = activity change below about -60%; inconclusive = no clear call, values can overlap the other calls; inactive = above about -39%
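Compounds were evaluated in HFFs infected with an HCMV luciferase reporter virus (MOI 1 PFU/cell). Luciferase in lysates collected 72 h post infection served as the replication measure.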
FMDV antiviral: High Throughput Screening for Foot and Mouth Disease Virus Antivirals | 410,000 tested, 1.2% active | AID 1159524, 2015 | Potency, µM (series often up to 57.9 µM), for the others: at the highest dose activity change, negative = inhibition, most hits filed as inhibitors | FMDV antiviral cell-based qHTS; calls by dose curve; tested in HEK293T cells; note: read-out not given here; potency is the fitted concentration of half-maximal effect; nearly all actives have a fitted effect of over 45% in size
MARV entry inh: qHTS for inhibitors of binding or entry into cells for Marburg Virus; AID 540276, 2011; Marburg virus pseudotyped entry inhibition, cell reporter; 300,000 tested, 1.8% active; Potency, µM (titrated, usually from 37.8 µM), for the others: at the highest dose activity change, negative = inhibition, most hits filed as inhibitors; calls by dose curve; tested in HEK293 cells; note: potency is the fitted concentration of half-maximal effect
Lassa entry inh: qHTS for Inhibitors of binding or entry into cells for Lassa Virus. Potency, µM (titrated, usually from 37.9 µM), inactives show at the highest dose activity change, negative = inhibition, hits mostly inhibitors. Lassa virus pseudotype entry inhibition, cell reporter. 300,000 tested, 1.2% active. AID 540256, 2011; calls by dose curve; tested in HEK293 cells; note: potency is the fitted concentration of half-maximal effect; nearly all actives have a fitted effect of over 50% in size
HCV inh: qHTS Assay for Inhibitors of Hepatitis C Virus (HCV). Huh7.5.1 HCVcc-Cre infection, luciferase reporter, 44 h. Potency, µM (series often up to 41.8 µM), inactives show top-dose activity change, negative = inhibition, most hits filed as inhibitors. 340,000 tested, 3.4% active. AID 651820, 2012; active = well fitted inhibition curve with a large enough effect; inconclusive = small, poorly fitted or top-dose-only effect, or another doubt; inactive = no such curve, though single readings can be large or run the other way; note: potency is the fitted concentration of half-maximal effect
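HCVcc-Cre virus at an moi near 0.5 was added right after compound to cells cultured 4 h from seeding (1,000 cells/well). Luciferase activity was determined 44 h later, 15 min after substrate addition at RT.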
* hit, by the source's call; ? = inconclusive; . = no result given; [ ] = another dose, or the depositor's remark. Only some compounds are listed: those with a hit (about 7.9% of all), similar ones and a draw of the others. % is set by controls: 0 for no effect and ±100 for the full control effect.

SMILES | HCMV inh | FMDV antiviral | MARV entry inh | Lassa entry inh | HCV inh
CCNC(=O)O/N=C(\C)c1sc(-c2ccc(Cl)cc2)nc1C | 170.3 | 18.2% | ? | -29.3% | 10µM*
Cc1cccc(OCCCC(=O)Nc2ccc(N(C)C)cc2)c1 | 40.1 | 56.5% | 5.5% | 18.7% | -4.7%
COc1ccc(N2C(=O)CCC2=O)cc1 | 35.3 | -7.0% | -15.1% | 0.0% | 2.3%
Cc1n(C)c2cc(Cl)ccc2[n+]1Cc1ccccc1 | -60.0* | -21.2% | 21.5%[46.1 µM] | 4.9% | 3.3%
Cc1cccc(NC(=O)COc2ccc(Br)cc2/C=N/O)c1 | 24.0 | 0.0% | ? | ? | 35.5µM*
O=C(C#Cc1ccccc1)c1ccco1 | -99.0* | 8.91µM* | ? | 11.2µM* | ?
COc1ccc(NC(=O)c2cc(S(=O)(=O)N3CCCC3)oc2C)cc1 | -64.9* | 7.7% | . | . | -14.3%
S=C(NC1CCCCC1)N1CCn2cccc2C1c1cccnc1 (stereo not given) | -32.1 | -7.4% | 8.91µM* | ? | -7.9%
Cn1c(NC(=O)c2ccccc2Br)cc(=O)n(C)c1=O | ? | -4.4% | . | . | -13.5%
Cc1cc(NS(=O)(=O)c2ccc(NC(=O)COc3ccc(Cl)cc3)cc2)nc(C)n1 | -4.2 | 40.6% | -2.1%[46.1 µM] | -5.4%[46.1 µM] | .
Cc1cccc2c(C(=O)N3CCN(C(=O)c4ccco4)CC3)cc(-c3cccc(Br)c3)nc12 | -64.0* | 17.8µM* | ? | ? | ?
Cc1c2ccccc2nc2c(F)c(NCCO)c(F)c(F)c12 | 64.0 | 44.2% | 15.5% | ? | ?
CCOC(=O)c1ccccc1NC(=O)COC(=O)c1c(CC)noc1C | 7.3 | ? | -11.6% | -2.7% | ?
COc1ccc(NS(=O)(=O)c2cc(OC)ccc2NC(=O)c2cc(C)oc2C)cc1 | 23.5 | 0.0% | ? | -24.5% | 4.47µM*
COCCN(C(=O)CSc1nnc(-c2ccc(F)cc2)n1N)c1c(N)n(CC(C)C)c(=O)[nH]c1=O | 8.4 | -9.8% | . | . | .
COc1ccc(NC(=O)c2cc(S(=O)(=O)N3CCCC3)c[nH]2)cc1 | -19.2 | 15.2% | . | . | 11.6%
c1ccc(-c2cnc(-c3ccccn3)nn2)cc1 | 34.8 | 26.6% | . | . | 0.501µM*
Cc1cc(C)c(-c2csc(NC(=O)c3n[nH]c(=O)c4ccccc34)n2)c(C)c1 | -72.7* | ? | ? | ? | ?
COc1cc(NC(=O)c2n[nH]c(=O)c3ccccc23)cc(OC)c1 | -35.6 | -13.8% | . | . | 4.6%
COc1ccccc1N1CCN(C(=O)c2cc3c(-c4ccccc4F)nn(C)c3s2)CC1 | -27.4 | ? | -24.5%[46.1 µM] | ? | .
CCC[C@H]1[C@@H](NS(=O)(=O)c2ccc(NC(C)=O)cc2)CC[C@@]23CCCN2C(=O)CCC[C@@H]13 | -8.1 | . | . | . | .
CC(=O)/C=C/c1ccccc1O | -39.3 | -19.4% | . | . | 2.4%
CC(=O)Nc1cccc(Oc2nc(-c3ccccn3)nc3ccccc23)c1 | -61.2* | ? | ? | 2.7% | ?
CC(C)C(=O)NC(c1ccc(Cl)cc1Cl)c1ccc2cccnc2c1O (stereo not given) | -104.4* | 24.4% | . | . | 2.24µM*
COc1ccc(CN=C2NN=C(c3ccc(Cl)cc3)CS2)cc1 | -28.3 | 52.8% | 22.9%[46.1 µM] | 1.7% | -0.7%
SMILES | HCMV inh | FMDV antiviral | MARV entry inh | Lassa entry inh | HCV inh
CC(C)[C@H](NC(=O)c1cccc(CN(Cc2ccccc2)C(=O)c2ccccc2)c1)C(=O)O | -8.7 | -13.7% | 18.9% | -9.7% | 13.5%
O=C1CC(c2ccccc2)CC(O)=C1C=NCc1ccccc1Cl (stereo not given) | -81.1* | . | ? | -21.9% | -24.4%
O/N=C/c1cc(Br)ccc1OCc1ccccc1F | 42.0 | 2.9% | -17.1%[46.1 µM] | 24.9% | ?
Nc1ccccc1C#Cc1cnccn1 | 25.8 | 24.3% | . | . | ?
OCCNc1c2ccccc2nc2c(F)c(F)c(F)c(F)c12 | -23.4 | 22.4µM* | ? | ? | ?
c1ccc(C(c2cccs2)c2c[nH]c3ccccc23)cc1 (stereo not given) | -66.5* | ? | . | ? | .
CCOC(=O)NN=C1C[C@@H](O)[C@@H](O)[C@@H]2[C@H]3C(=O)N(C4CCCCC4)C(=O)[C@@H]3CC[C@H]12 | . | . | 19.7%[14.2 µM] | ? | .
CC(C)COP(=O)(OCC(C)C)C(O)c1ccc(F)cc1 (stereo not given) | -99.7* | 48.7% | -4.7% | 3.2% | 14.7%
Cc1ccccc1C(=O)N1CCc2cc(-c3nc(NC(=O)Cc4ccc5c(c4)OCO5)sc3C)ccc21 | . | ? | 3.4% | ? | 3.16µM*
COc1ccc(C(O)(CC(C)C)C(CN2CCOCC2)c2ccccc2)cc1 (stereo not given) | -82.7* | ? | ? | -16.2%[46.1 µM] | -6.4%
Cc1cc(C)c2nc(C(F)(F)F)nc(N3CCN(C(=O)c4ccco4)CC3)c2c1 | ? | ? | 0.0% | -12.5% | 12.6µM*
C[n+]1c(-c2ccccc2)sc2ccccc21 | -21.9 | -2.0% | . | . | -16.6%
O=C(CCl)Nc1c[nH]c(=O)[nH]c1=O | -64.1* | ? | ? | ? | ?
COc1ccc(NC(=O)c2c(C)oc3ccc(O)c(CN4CCCC(C)C4)c23)cc1 (stereo not given) | -37.8 | -15.6% | ? | -14.4%[46.1 µM] | .
CC1N(C)c2cc(NC(=O)c3ccco3)ccc2C1(C)C (stereo not given) | -69.9* | 23.0% | ? | ? | -27.9%
S=C(Nc1cccc(Cl)c1Cl)NC1CCN(Cc2ccccc2)CC1 | -65.7* | -6.3% | ? | ? | ?
CN(Cc1ccc(Cl)c(Cl)c1)C(c1cc2ccccc2o1)c1nnnn1C(C)(C)C (stereo not given) | -77.5* | 22.4µM* | . | . | .
CCN(C(=O)CSc1nc2ccccc2n1CC(=O)Nc1ccc(F)cc1F)c1ccccc1 | -7.9 | 5.4% | . | 11.2µM* | .
Cc1c2cnn(-c3ccccc3)c(=O)c2c(C)n1CCCC(=O)Nc1cc(F)ccc1F | -12.0 | -15.3% | -16.9%[46.1 µM] | -0.9%[46.1 µM] | .
CC(=O)Oc1ccc(-c2ccc(C(=O)Nc3cccc(S(=O)(=O)N4CCOCC4)c3)cc2)cc1 | -97.7* | ? | ? | ? | ?
CCN(CC)CCN(C)C(c1cc2ccccc2o1)c1nnnn1C(C)(C)C (stereo not given) | -13.3 | -1.8% | . | . | .
CCCCC(=O)NC(c1ccc(Cl)cc1Cl)c1ccc2cccnc2c1O (stereo not given) | -104.1* | 10.3% | ? | 7.08µM* | ?
CN(CC(=O)N/N=C/c1ccc(F)cc1)S(=O)(=O)c1ccccc1 | -6.1 | 7.6% | . | . | .
Cc1cccc2sc(NC(=O)C3CCN(S(=O)(=O)c4cc([N+](=O)[O-])ccc4Cl)CC3)nc12 | -16.7 | ? | 6.31µM* | ? | ?
Cc1ccc(-c2cc[n+](Cc3ccccc3)cc2)cc1 | ? | ? | ? | -20.4% | ?
O=C(NC1CCN(Cc2ccccc2)CC1)C1CCN(S(=O)(=O)c2cccc3cccnc23)CC1 | -6.0 | ? | . | . | ?

From PubChem
